LmPK inh: inhibitors of Leishmania mexicana pyruvate kinase. AID 1721. purified LmPK, Kinase-Glo ATP luminescence, 1 h. Q27686. hit rate 0.37% among 290,000. Potency, µM (series often up to 57.5 µM), usual class: inhibitors
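ATP generated from ADP (0.1 mM) and PEP (0.5 mM) by 0.1 nM LmPK over 1 h at room temperature (pH 7.2 imidazole buffer) was detected by coupled luciferase luminescence. Values were normalized to uninhibited and no-enzyme wells.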
Cycloheximide cs: counter-screen hit for Shiga toxin inhibitors, cycloheximide; cell reporter, cycloheximide protein synthesis inhibition counterscreen; max response, %; hit rate 12% among 300,000; AID 2314; in the data active means max response mostly above about 13%, no sharp cut-off; inactive means mostly below about 14%; further: read at 38.3 µM for the half of the compounds with a filed dose
Shiga toxin inh: inhibitors of Shiga toxin in Vero cells; hit rate 9.2% among 290,000; inhibition, % at 38.7 µM; Vero cells, Shiga toxin protein synthesis inhibition reporter; AID 2315; in the data active means inhibition mostly above about 28%, no sharp cut-off; inactive means mostly below about 43%
Tb PYK inh: blocks Trypanosoma brucei pyruvate kinase. hit rate 0.12% among 410,000. TbPYK enzyme, Kinase-Glo Plus ATP luminescence, 45 min. Potency, µM (top dose mostly 76.8 µM), hits mostly inhibitors. Q57TT1; further: nearly all actives have a fitted effect of over 50% in size
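Luminescent Kinase-Glo Plus end-point after 45 min room-temperature reaction of T. brucei pyruvate kinase started with 130 uM ADP (final). Buffer TEA 50 mM pH 7.2 with KCl, MgCl2, BSA, Tween-20; titration-based qHTS with fitted concentration-effect curves.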
Sm TGR block: inhibitors of Schistosoma mansoni thioredoxin glutathione reductase; Q962Y6; purified TGR, DTNB reduction, TNB absorbance 405 nm; Potency, µM (series often up to 114 µM), usual class: inhibitors; hit rate 3% among 360,000; further: nearly all actives have a fitted effect of over 60% in size
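First, TGR (20 nM dispensed) and NADPH were mixed with compound. Second, a 15 min room-temperature incubation followed. Third, further NADPH and then DTNB were added to start the reaction. Finally, TNB absorbance was monitored kinetically.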
Giardia FBPA inh: inhibitors of Giardia lamblia fructose-1,6-bisphosphate aldolase | AID 2451 | Potency, µM (top dose mostly 59.6 µM), hits mostly inhibitors | hit rate 0.71% among 290,000 | purified Giardia FBPA; further: nearly all actives have a fitted effect of over 55% in size
Target sequence (A8B2U2 whole entry, looked up): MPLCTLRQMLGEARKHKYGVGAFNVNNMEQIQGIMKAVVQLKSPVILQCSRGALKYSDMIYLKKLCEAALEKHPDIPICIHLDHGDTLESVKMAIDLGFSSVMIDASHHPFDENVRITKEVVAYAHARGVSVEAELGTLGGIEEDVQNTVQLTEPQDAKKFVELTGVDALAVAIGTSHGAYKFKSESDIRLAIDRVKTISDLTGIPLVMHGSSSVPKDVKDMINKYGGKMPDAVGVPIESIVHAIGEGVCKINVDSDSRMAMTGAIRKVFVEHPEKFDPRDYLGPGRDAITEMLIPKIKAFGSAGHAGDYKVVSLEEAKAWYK
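40 nM FBPA preincubated 10 min at RT with compound (up to 57.5 uM final), then substrate plus GAPDH/TPI/NAD/arsenate coupling and diaphorase/resazurin added. Fluorescence read after 20 min at RT, 525/598 nm.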
Large screens that a line does not name were inactive. The full list was thinned out, with hits kept by preference. Unless noted, the call rests on the fitted dose curve; in most records, active means well fitted curve in the direction sought with a large enough effect; inconclusive means small, poorly fitted or top-dose-only effect, or another doubt; inactive means no such curve, though single readings can be large; an effect the other way counts as inactive or inconclusive.

O=C(Nc1nnc(CCN2CCCCC2)s1)c1ccc(Br)cc1	none
CCSc1nnc(NC(=O)CSc2nc3c(cc2C#N)CCCC3)s1	none
O=S1(=O)CCOC(CO)CN1Cc1ccc(Cl)c(Cl)c1 (configuration not stated)	none (no result: LmPK inh, Cycloheximide cs, Shiga toxin inh, Sm TGR block, Giardia FBPA inh)
Cc1cc(C)c(S(=O)(=O)N2CCCCC2CCNC(=O)C(=O)NCc2cccnc2)c(C)c1 (configuration not stated)	none (no result: LmPK inh, Cycloheximide cs, Shiga toxin inh, Giardia FBPA inh)
C#CCOCCOCCOCCNc1nc(N2CCN(C(=O)[C@H](CCCCN)n3cc(C(N)[C@H](C)CC)nn3)CC2)nc(N2CCN(C(=O)[C@H](CCC(=O)O)n3cc(C(N)[C@H](C)CC)nn3)CC2)n1 (some centres not stated)	Sm TGR block 16µM
OC[C@@H]1[C@@H](c2ccc(F)cc2)C(c2ccc(F)cc2)=NN1c1ccccc1	none (no result: LmPK inh, Tb PYK inh, Sm TGR block)
COc1ccc(NC(=O)c2csnn2)cc1	none (no result: LmPK inh, Cycloheximide cs, Shiga toxin inh, Giardia FBPA inh)
Cc1ccc(CC(=O)NCC2CCCCC2)cc1	Cycloheximide cs 26, Shiga toxin inh 71
CC(C)(C)c1ccc(NC(=O)C2CCCN(c3cnccn3)C2)cc1 (configuration not stated)	Cycloheximide cs 16
OC[C@@H]1O[C@H](O)[C@H](O)[C@@H](O)[C@@H]1O	none (no result: LmPK inh, Tb PYK inh, Sm TGR block)
COc1ccccc1C(=O)N/N=C(\C)CC(=O)Nc1ccc(Cl)cn1	Cycloheximide cs 37, Shiga toxin inh 50
O=C(O)CSc1nnc(CSc2nc3ccccc3s2)n1-c1ccccc1	none
Cc1cc(C(=S)N2CCOCC2)c(C)n1-c1ccc(F)cc1	none (no result: Sm TGR block)
COc1ccccc1NC(=O)c1nnn(Cc2ccccc2)c1NC(=O)C(F)(F)F	none
COc1ccc(-c2nnc(SCC(=O)c3ccc(O)cc3O)o2)cc1	Shiga toxin inh 33
O=[N+]([O-])c1cccc(-c2csc(Nc3ccccc3)n2)c1	Cycloheximide cs 68, Shiga toxin inh 91
O=C(NC(=S)Nc1c(Cl)ccc2nsnc12)c1ccco1	Sm TGR block 25µM, Giardia FBPA inh inconclusive
COc1ccc(NC(=O)CSc2nnc(-c3cccc(O)c3)o2)cc1	none
CCc1ccc(C(=O)c2cncc(Br)c2)cc1	Cycloheximide cs 35.2, Shiga toxin inh 48.7
O=c1c2ccccc2nnn1CSc1nc2ccccc2[nH]1	Cycloheximide cs 43, Shiga toxin inh 77
CCCn1c(SCC(=O)c2ccc3c(c2)NC(=O)CO3)nc2ccccc21	Sm TGR block 40µM
C/C(=N\Nc1ccc([N+](=O)[O-])cc1)c1ccc(O)cc1	Cycloheximide cs 37, Shiga toxin inh 45
Cc1ccc(CN2CCNC(=O)C2CC(=O)N(Cc2c(C)nn(C)c2C)C2CC2)o1 (configuration not stated)	Sm TGR block 32µM
CCOC(=O)Nc1cccc(C(=O)O)c1	Cycloheximide cs 14, Shiga toxin inh 31
COc1ccc2cc(-c3ccn[nH]3)ccc2c1	Cycloheximide cs 32, Shiga toxin inh 80
Cc1ccc(C)c(S(=O)(=O)NC(C)C(=O)Nc2ccc(-c3nc4ccccc4s3)cc2)c1 (configuration not stated)	Cycloheximide cs 53.1, Shiga toxin inh 83.2
O=C(/C=C/c1c(F)cccc1Cl)N1CCOCC1	Cycloheximide cs 48, Shiga toxin inh 51 (no result: Giardia FBPA inh)
CCCN1CCN(c2ncnc3sc(C(=O)Nc4ccc(OC(F)(F)F)cc4)c(C)c23)CC1	none (no result: LmPK inh, Cycloheximide cs, Shiga toxin inh, Giardia FBPA inh)
O=C(NCC(c1cccs1)N1CCOCC1)c1ccc(Br)o1 (configuration not stated)	Sm TGR block 25µM
COc1ccc(OC)c(N2Cc3cc(C)c(C)cc3C2)c1	Cycloheximide cs 13.7, Sm TGR block 44.7µM, Giardia FBPA inh inconclusive
CC(=O)C1=NN(c2ccccc2)C(c2ccc3c(c2)OCO3)N1c1ccc(N2CCOCC2)cc1 (configuration not stated)	none
Cn1c(=O)c2cc(NC(=O)NCc3ccccc3)ccc2n1C/C=C/c1ccccc1	none (no result: LmPK inh, Cycloheximide cs, Shiga toxin inh, Sm TGR block, Giardia FBPA inh)
C#CCSc1nnc(CSc2nc3ccccc3s2)n1-c1ccccc1	Sm TGR block 50µM
CCOC(=O)c1c(N2C(=O)CC(Sc3ccccc3C(=O)O)C2=O)sc(C)c1C (configuration not stated)	Sm TGR block 4.5µM
O=C(Nc1ccccc1)c1cc(C2CCCCN2C(=O)c2ccccc2)on1 (configuration not stated)	none (no result: LmPK inh, Cycloheximide cs, Shiga toxin inh, Sm TGR block, Giardia FBPA inh)
Cn1c(SCC(=O)N2c3ccccc3Sc3ccccc32)nnc1-c1ccco1	Sm TGR block inconclusive
CCCN(CCC)c1cc(C)nc2nc(-c3ccc(C(C)(C)C)cc3)nn12	none (no result: LmPK inh, Cycloheximide cs, Shiga toxin inh, Giardia FBPA inh)
Cc1ccc(N(CN2CCCC2=O)C(=O)c2ccc(C)c(C)c2)cc1	Cycloheximide cs 17
Cc1snc(SCc2ccc(Cl)cc2)c1C#N	Cycloheximide cs 11
COc1ccccc1-n1c(CCC(=O)O)ccc1-c1ccccc1	Cycloheximide cs 32, Shiga toxin inh 36, Sm TGR block 28µM
O=C(CSc1ccccc1)NCCc1ccc(F)cc1	Cycloheximide cs 28.6 (no result: Shiga toxin inh)
O=C(CSc1nc2c([nH]c3ccccc32)c(=O)n1-c1ccc(F)cc1)NCc1ccccc1	none (no result: LmPK inh, Cycloheximide cs, Shiga toxin inh, Giardia FBPA inh)
Cc1ccccc1Nc1nc(N)nc(CSc2nc3ccccc3c(=O)n2CCCO)n1	Tb PYK inh inconclusive
c1ccc(-c2nccnc2-c2ccccc2)cc1	none
COc1ccc(CNc2nc(NCc3ccc(OC)cc3)n(C(=O)c3ccccc3[N+](=O)[O-])n2)cc1	Cycloheximide cs 26, Shiga toxin inh 75
CCN(CC)S(=O)(=O)c1ccc(OCC(=O)NCc2ccco2)cc1	Sm TGR block 22µM
CN(C)c1ccc(CNc2ncnc3sccc23)cc1	none
Cc1ccccc1C(=O)NCC(=O)c1ccccc1	none (no result: LmPK inh, Cycloheximide cs, Shiga toxin inh, Sm TGR block, Giardia FBPA inh)
O=C1NC(=O)N(c2ccccc2)C(=O)/C1=C\c1ccc([N+](=O)[O-])s1	Tb PYK inh inconclusive, Sm TGR block 10µM, Giardia FBPA inh inconclusive
CC(=O)Nc1ccc2c(c1)ncn2-c1ccc(C)cc1	Cycloheximide cs 42, Shiga toxin inh 99 (no result: Sm TGR block)
CCOC(=O)CN1C(=O)C(O)(CC(=O)c2cc(OC)ccc2OC)c2ccccc21 (configuration not stated)	none (no result: LmPK inh, Cycloheximide cs, Shiga toxin inh, Giardia FBPA inh)
CC(=O)Nc1ccc(C(=O)NCC2CCCCC2)cc1	Cycloheximide cs 20
C=CCN=Cc1sc2ccc(OCC)cc2c1O	Cycloheximide cs 51, Shiga toxin inh 153 (no result: Tb PYK inh)
S=C(NCC1CCCO1)N1CCN(Cc2ccccc2)CC1 (configuration not stated)	Giardia FBPA inh inconclusive
O=C(NCc1ccco1)C1CC(c2ccc(F)cc2)=NO1 (configuration not stated)	Cycloheximide cs 16.7
O=C(N/N=C\c1ccc(Oc2ccccc2)cc1)c1csnn1	Cycloheximide cs 47, Shiga toxin inh 97
COc1cc(/C=N/N2C(=O)CSC2=S)cc(Br)c1O	Sm TGR block 12.6µM
O=C(CSc1nc(-c2cccs2)nc2cc(=O)[nH]n12)Nc1ccc(F)cc1	none (no result: LmPK inh, Cycloheximide cs, Shiga toxin inh, Giardia FBPA inh)
CC(C)N(Cc1nccn1C)C(=O)c1cc(COc2ccc(-n3cncn3)cc2)on1	none (no result: LmPK inh, Cycloheximide cs, Shiga toxin inh, Sm TGR block, Giardia FBPA inh)

High-throughput results deposited in PubChem BioAssay by National Center for Advancing Translational Sciences (NCATS).
